Compound activity deposited in PubChem by National Center for Advancing Translational Sciences (NCATS).
In the library only some 19% were active in any assay of this set; here they are far more common.
HT1080NT lethal: qHTS for induction of synthetic lethality in tumor cells producing 2HG: qHTS for the HT-1080-NT fibrosarcoma cell line | hit rate 1.6% among 360,000 | HT-1080-NT fibrosarcoma viability, CellTiter-Glo ATP luminescence, 48 h | AID 686970, 2013 | Potency, µM (series often up to 46.1 µM), without a hit: at the top dose activity, negative = less viability, hits mostly cytotoxic;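 note: NT is the 2HG producing partner of a matched IDH1 knockdown line; 0% = DMSO-treated cells and -100% = media-only wells without cells; nearly all actives have a fitted effect of over 55% in size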
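HT-1080-NT fibrosarcoma cells (2HG-overproducing), 750 cells/well in RPMI with 5% FBS, dosed after 2 h and incubated 48 h at 37C. CellTiter-Glo luminescence normalized to DMSO and no-cell wells; concentration-response curves fitted and classed.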
DT40 TDP1 no CPT: qHTS for Inhibitors of human tyrosyl-DNA phosphodiesterase 1 (TDP1): qHTS in cells in absence of CPT | hit rate 15% among 420,000 | Potency, µM (series often up to 46.2 µM), without a hit: at the top dose activity change, negative = growth inhibition, actives largely listed as inhibitors | AID 686978, 2013 | DT40 Tdp1-/- hTDP1 cells, no CPT, ATP luminescence, 48 h; note: nearly all actives have a fitted effect of over 55% in size
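Growth kinetics read by CellTiter-Glo luminescence after ≥48 hr at 37 °C. Cells: DT40 Tdp1-/- stably carrying human TDP1, 400 per well, compound exposure in the absence of CPT (DMSO vehicle).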
TDP1 cell CPT: qHTS for Inhibitors of human tyrosyl-DNA phosphodiesterase 1 (TDP1): qHTS in cells in presence of CPT; chicken DT40 Tdp1-/-;hTDP1 cells + 20 nM CPT, ATP luminescence, 48 h; Potency, µM (titrated, usually from 46.2 µM), without a hit: top-dose activity change, negative = growth inhibition, actives largely listed as inhibitors; hit rate 12% among 420,000; note: nearly all actives have a fitted effect of over 55% in size
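Chicken DT40 Tdp1-/- cells stably complemented with human TDP1 were seeded at 400 cells/well in medium containing 20 nM camptothecin, exposed to pin-transferred compounds, and grown at 37 °C for at least 48 hr. Viability was read as ATP luminescence.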
KB-3-1 tox: qHTS assay for MDR1-selective chemotherapeutics: Primary screen using the parental adenocarcinoma cell KB-3-1; Potency, µM (titrated, usually from 46.1 µM), actives largely listed as cytotoxic; KB-3-1 viability, CellTiter-Glo ATP luminescence, 72 h; hit rate 1.4% among 400,000; AID 1347075, 2019; note: nearly all actives have a fitted effect of over 60% in size
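Using CellTiter-Glo luminescence, growth of non-resistant KB-3-1 adenocarcinoma cells is assessed 72 h after pin-tool compound addition at 37 °C. Normalized responses across the concentration series yield fitted curves.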
KB-V1 cytotox: qHTS assay for MDR1-selective chemotherapeutics: Primary screen using the drug-selected MDR subline cells KB-V1; KB-V1 MDR cells viability, CellTiter-Glo, 72 h; Potency, µM (doses to about 46.1 µM), actives largely listed as cytotoxic; hit rate 3.4% among 400,000; note: nearly all actives have a fitted effect of over 60% in size
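KB-V1, DMEM (no phenol red) + 10% FBS; cpd pin-transferred, titration series; 72 h, 37 degrees C; CellTiter-Glo, luminescence. Data normalized, curve-fit.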
HT1080 IDH1KD tx: qHTS for induction of synthetic lethality in tumor cells producing 2HG: qHTS for the HT-1080-IDH1KD cell line | HT-1080 IDH1 knockdown viability, ATP luminescence, 48 h | Potency, µM (series often up to 46.1 µM), inactives show at the highest dose activity, negative = toxicity, actives largely listed as cytotoxic | hit rate 2% among 360,000 | AID 686971, 2013;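 note: 0% = DMSO wells and -100% = cell-free medium wells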
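CellTiter-Glo luminescence after 48 h compound exposure at 37 degrees C of IDH1-knockdown HT-1080 cells in 5% FBS RPMI. %Activity scaled between DMSO wells and cell-free media wells, with curves fitted and assigned curve classes.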
An asterisk follows results filed as active; i = inactive; u = inconclusive; x = no result shown; + = active, no number; [ ] = remark or other dose. Calls come from the whole dose curve; as a rule, active = well fitted curve in the direction sought with a large enough effect; inconclusive = small, poorly fitted or top-dose-only effect, or another doubt; inactive = no such curve, though single readings can be large; an effect the other way counts as inactive or inconclusive. Unless noted, % is set by controls: 0 for no effect and ±100 for the full control effect; potency is the fitted concentration of half-maximal effect.

SMILES	HT1080NT lethal	DT40 TDP1 no CPT	TDP1 cell CPT	KB-3-1 tox	KB-V1 cytotox	HT1080 IDH1KD tx
Cc1cc(C(=O)N2CCCC(C(=O)c3ccc4ccccc4c3)C2)n(C)n1 (stereo unspecified)	-13%	21µM*	u	i	i	-18%
C[C@@H](C(=O)N1CCN(Cc2ccc3c(c2)OCO3)CC1)n1nnc2ccccc2c1=O	7%	u	u	i	i	1%
COc1cccc(-c2nc(CS(=O)(=O)CC(=O)Nc3ccccc3C)c(C)o2)c1	-11%	u	4%	i	i	-3%
CC1CCN(CCCNC(=O)CN2C(=O)CSc3ccc(S(=O)(=O)N4CCC(C)CC4)cc32)CC1	-9%	15µM*	u	i	i	-4%
O=C(Nc1nnc(C2CC2)o1)c1ccc(S(=O)(=O)N2CCc3ccccc3C2)cc1	-5%	u	-24%	i	u	-3%
CCN(CC)Cc1c(C)[nH]c2ccc(NC(C)=O)cc2c1=O	1%	1%	1%	u	i	1%
CC[C@]12c3[nH]c4cc(CCC(=O)N(C)C)ccc4c3CCN1C(=O)[C@@H](CC(=O)NC/C=C(\C)CCC=C(C)C)C[C@@H]2C(=O)N1CCN(C(=O)c2ccco2)CC1	u	5.8µM*	10µM*	u	i	21µM*
CCCCNC(=O)C1c2ccccc2OCC(=O)N1CCOC (stereo unspecified)	29%	-4%	-6%	i	i	2%
O=C(Nc1ccc(C(=O)O)cc1)Nc1cccc([N+](=O)[O-])c1	20%	-18%	-8%	i	i	29%
CCOc1ccc(C(=O)N(Cc2nc(-c3cccc(C)c3)no2)C(C)C)cc1	x	u	21µM*	i	u	x
Cc1cc2cc(CN(CC3CCCO3)C(=S)Nc3ccccc3)c(=O)[nH]c2cc1C (stereo unspecified)	12µM*	5.8µM*	6.5µM*	7.3µM*	i	u
COc1ccc(NC(=O)c2cc3ccccc3cc2O)cc1	u	u	u	i	i	u
CC(C)(C)N1C(=O)c2ccc(C(=O)O)cc2C1=O	4%	-4%	-2%	i	u	-2%
COC(=O)c1c(SCC(=O)Nc2cc(OC)cc(OC)c2)[nH]c2ccc(C)cc2c1=O	x	u	u	i	i	x
O=C(Cn1ncc(Cl)c(Cl)c1=O)NC1CCS(=O)(=O)C1 (stereo unspecified)	-5%	21µM*	23µM*	i	i	2%
O=C(NCC1CCCO1)c1ccc(CS(=O)(=O)c2ccc(Br)cc2)o1 (stereo unspecified)	0%	-8%	u	i	i	-1%
Cn1cc(CN2CCCC(C(=O)c3ccc(-c4ccccc4)cc3)C2)cn1 (stereo unspecified)	u	16µM*	-24%	i	i	-24%
C/C(Cn1nnc([N+](=O)[O-])n1)=N\NC(=O)c1ccc(C)cc1	-1%	15µM*	13µM*	u	u	-17%
CCOc1ccccc1N1CC(c2nc3ccccc3n2CCOc2ccc(C(C)(C)C)cc2)CC1=O (stereo unspecified)	x	u	u	u	i	x
Cc1ccc(CCNC(=O)C2CCN(c3nnc(C)c4c(C)n(-c5ccccc5)nc34)CC2)cc1	x	-14%	u	i	i	x
O=[N+]([O-])c1ccc(O)c(-c2nc(-c3ccccc3)c(-c3cccs3)[nH]2)c1	u	18µM*	21µM*	i	i	u
Cc1ccc(CNC(=O)Nc2cn(CC(C)C)c(=O)c3ccccc23)cc1	x	u	-20%	i	i	x
CC(C)(C)NC(=O)C1c2ccccc2OCC(=O)N1CCc1ccccc1 (stereo unspecified)	5%	1%	10%	i	i	18%
COc1cc(/C=C/C(=O)OCC(=O)N2CCc3ccccc32)cc(OC)c1OC	-3%	u	u	i	i	-5%
CCCn1c(=O)n(C)c(=O)c2c(SCC(=O)NCC(c3ccccc3)N(C)C)nc(CC(C)C)nc21 (stereo unspecified)	0%	18µM*	21µM*	i	u	-2%
SMILES	HT1080NT lethal	DT40 TDP1 no CPT	TDP1 cell CPT	KB-3-1 tox	KB-V1 cytotox	HT1080 IDH1KD tx
Cc1sc2ncnc(N3CCN(S(=O)(=O)c4ccc(F)cc4)CC3)c2c1C	-19%	12µM*	u	i	u	-22%
Cc1ccc(-c2nc3scc(CCNS(=O)(=O)c4ccc(C)c(C)c4)n3n2)cc1	x	21µM*	u	x	x	x
CCC(=O)N1c2ccc(S(=O)(=O)N3CCC(C)CC3)cc2CC1C (stereo unspecified)	x	-27%	-29%	i	u	x
CC1=C(C(=O)N(C(C)C)C(C)C)CC(CC(=O)NC2CC2)C(=O)N1CCCN1CCCC1=O (stereo unspecified)	24%	u	-6%	i	i	19%
N#Cc1cnn2c(-c3cccc(C(F)(F)F)c3)ccnc12	1%	-27%	7%	i	i	0%
CCCC(=O)NC(=S)Nc1c(C)cc(Br)cc1C	0%	16µM*	u	18µM*	u	-4%
O=C(C1CCCN(S(=O)(=O)c2ccccc2)C1)N1CCCCCC1 (stereo unspecified)	0%	16µM*	-27%	i	i	-1%
COc1ccc2cc(C(=O)C3CCCN(C(=O)Cc4c(C)noc4C)C3)ccc2c1 (stereo unspecified)	-11%	21µM*	23µM*	i	u	-1%
Cc1cc(C(F)F)n2nc(C(=O)Nc3cccc(Cl)c3C)nc2n1	x	-2%	-3%	i	i	x
COC(=O)c1sc2ccccc2c1-n1cccc1C(=O)C(=O)Nc1ccc(Cl)cc1	-2%	u	u	u	12µM*	0%
COc1ccc(-c2nc3scc(CCNC(=O)c4cccc(Br)c4)n3n2)cc1	x	26µM*	u	i	i	x
